Most compounds without a hit are left out; they make up all but 13% or so of the library.
USP28 block: inhibitors of human USP28 deubiquitinase; Q96RU2; purified USP28, Ub-rhodamine cleavage fluorescence, 30 min; inhibition, % at 25 µM; 3% of 47,000 active
USP17 block: inhibitors of human USP17 deubiquitinase. purified USP17, Ub-rhodamine cleavage fluorescence, 3 h. 6.5% of 47,000 active. inhibition, % at 50 µM. AID 1645855
USP30 block: blocks human USP30 ubiquitin-rhodamine cleavage. Q70CQ3. purified USP30, Ub-rhodamine cleavage fluorescence. inhibition, % at 25 µM. 5.3% of 47,000 active. AID 1645860
Target sequence (Q70CQ3 whole entry, looked up): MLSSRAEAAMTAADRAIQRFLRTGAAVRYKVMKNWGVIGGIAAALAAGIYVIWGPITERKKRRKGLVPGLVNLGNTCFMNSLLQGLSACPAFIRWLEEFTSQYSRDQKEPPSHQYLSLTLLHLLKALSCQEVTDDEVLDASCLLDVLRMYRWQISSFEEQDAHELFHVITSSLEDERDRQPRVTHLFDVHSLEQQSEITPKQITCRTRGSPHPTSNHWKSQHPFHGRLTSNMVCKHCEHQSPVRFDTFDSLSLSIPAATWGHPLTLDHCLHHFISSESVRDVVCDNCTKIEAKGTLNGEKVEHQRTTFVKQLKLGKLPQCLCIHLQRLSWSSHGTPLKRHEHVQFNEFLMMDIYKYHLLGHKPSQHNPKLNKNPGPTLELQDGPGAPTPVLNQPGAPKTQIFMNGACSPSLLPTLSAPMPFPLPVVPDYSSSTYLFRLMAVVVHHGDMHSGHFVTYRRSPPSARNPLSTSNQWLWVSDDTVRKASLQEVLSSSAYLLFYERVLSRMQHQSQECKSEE
USP8 inh: blocks human USP8 ubiquitin-rhodamine cleavage. purified USP8, Ub-rhodamine cleavage fluorescence, 30 min. inhibition, % at 20 µM. 4.2% of 47,000 active
Active calls of the source: *; i = inactive; . = no result shown. Cut-off read from the data, not from the text of the source: active = inhibition above about 30%; inactive = the rest.

SMILES	USP28 block	USP17 block	USP30 block	USP8 inh
COc1ccc(Cl)cc1NC(=O)C1C2C(=O)N(c3ccc4c(c3)OCO4)C(=O)C2C2c3ccccc3C=CN12 (configuration not stated)	-11.3	-56.0	i	29.6
O=C(NCC1CC1)C1CCN(c2cnc(N3CCCCCC3)nc2)CC1	.	-27.2	.	-10.1
O=C(Cn1c(=O)n(CC2CCC(C(=O)NC3CCCC3)CC2)c(=O)c2ccccc21)NCc1ccco1 (configuration not stated)	49.9*	54.1*	38.7*	-15.2
O=C(CC(c1ccc(F)cc1)n1cccc1)Nc1ccc(Cl)cc1 (configuration not stated)	14.0	17.6	-24.4	-8.6
Cc1ccc(N2C(=O)N(Cc3ccccc3)S(=O)(=O)c3cccnc32)cc1	0.0	-27.9	-27.2	-96.9
O=[N+]([O-])c1cccc(CSc2nnc(/C=C/c3ccccc3)o2)c1	57.5*	18.3	25.5	10.2
O=C(OCC(=O)N1CCCc2ccccc21)c1ccc(O)cc1	1.8	-7.3	2.0	-3.5
CCCn1c(SCC(=O)Nc2cc(S(=O)(=O)N(CC)c3ccccc3)ccc2Cl)nc2ccccc2c1=O	4.8	9.1	19.9	10.7
CC1CCCCC1NCC(=O)NC(c1ccccc1)c1ccccc1 (configuration not stated)	13.6	10.3	32.1*	13.6
C=C(NC(=O)C(=C)NC(=O)c1csc(-c2ccc3c(n2)-c2csc(n2)-c2csc(n2)C(C(C)C2CO2)NC(=O)C(Cc2ccc(O)cc2)NC(=O)c2csc(n2)C(C(O)c2ccccc2)NC(=O)c2nc(sc2C)C(CC(N)=O)NC(=O)c2csc-3n2)n1)C(=O)O (configuration not stated)	22.4	68.1*	23.8	27.4
Cc1cc(N2CC3(CCCCC3)OC2=O)nc(C2CCCN2C(=O)C(C)(C)C)n1 (configuration not stated)	-1.7	4.7	6.7	-7.9
O=C(Nc1ccc(Cn2cnc(-c3nc(-c4ccccc4)no3)c2)cc1)c1ccccc1F	23.0	.	31.5*	46.8*
COc1ccc(OC)c(NC(=O)Cn2cnc3c(c(C)c(C)n3-c3ccccc3)c2=O)c1	0.0	-0.6	-47.4	31.7*
O=C(Cc1cc(-c2ccc(Cl)cc2)on1)NCCc1ccccc1	-13.4	-5.5	-45.8	53.1*
COc1ccccc1-c1nc2c3c(C)c(C)n(Cc4cccnc4)c3ncn2n1	51.4*	-6.0	-23.6	-11.4
COc1ccc(NC(=O)c2cncc(Br)c2)c(OC)c1	-1.5	-2.0	-5.2	-0.6
COc1ccc2c(C)c(CC(=O)N3CCC4(O)CCCCC4C3)c(=O)oc2c1 (configuration not stated)	-8.5	-8.9	-5.7	-3.4
CC(C)(C)c1ccc(C(=O)Nc2ccc(O)c(-c3nc4cnccc4o3)c2)cc1	-5.2	2.0	-2.0	61.3*
O=C(c1ccc(F)cc1)[C@@H]1[C@H](C(=O)OC(c2ccccc2)c2ccccc2)N2c3ccccc3C=CC2[C@@]12C(=O)Nc1ccccc12 (some centres not stated)	-120.6	-33.3	-488.8	-12.8
CC1=CC(=O)CC(C)(C)C1(O)/C=C/C(C)=C\C(=O)O (configuration not stated)	7.5	8.4	25.8	7.6
C=C(CC[C@@H](C)[C@H]1CC[C@@H]2[C@]1(C)C[C@@H](O)[C@@]13C[C@@]14C(=O)C[C@H](O)[C@@](C)(C(=O)O)[C@@H]4C(=O)C[C@]23O)C(C)C	32.4*	35.1*	20.4	-8.7
Cc1ccc(-n2ncc(C(=O)NCc3cccnc3)c2C2CCNCC2)cc1	-11.2	-22.6	-18.1	-93.6
CCn1c(SCC(=O)Nc2cccc(Cl)c2C)nc(=O)c2c(C)cc(C)nc21	-46.5	-63.8	-202.9	-1.0
O=C(c1ccccc1)C1CCN(S(=O)(=O)c2ccc(Cl)cc2)CC1	13.9	11.7	30.7*	-0.5
Cc1ccc(-c2c(NC(=O)c3cccc([N+](=O)[O-])c3)n(C)c3ccccc3c2=O)cc1	14.4	14.6	32.4*	4.2
SMILES	USP28 block	USP17 block	USP30 block	USP8 inh
CC(=O)N1Cc2ccccc2OC2(CCN(Cc3ccc(O)cc3)CC2)C1	-0.9	-34.3	6.4	-205.6
CSCCC(NC(=O)c1sccc1C)c1nnc2ccccn12 (configuration not stated)	12.7	14.7	40.6*	15.4
CCOc1ccc2c(c1)c(=O)c(C(=O)c1ccccc1)cn2CC(=O)Nc1ccc(Cl)cc1	0.8	-24.5	8.4	93.2*
Cc1ccccc1-c1nc(SCC(=O)N2CCCC2)c2c(=O)n(C)c(=O)n(C)c2n1	0.2	8.6	43.5*	9.2
CS(=O)Cc1cc(Oc2ccccc2)nc(-c2ccncc2)n1 (configuration not stated)	4.6	11.5	23.3	25.0
CCCCN(C)C(=O)c1cc2c(=O)n3cccc(C)c3nc2n1Cc1ccccc1	21.3	62.5*	42.0*	3.5
CC(=O)N1CCC(N(Cc2ccccc2Cl)C(=O)Nc2ccc(C)c(C)c2)CC1	-19.8	-22.6	-23.9	-15.7
CCN1C(=O)c2c(C(=O)NC3CC3)ncn2CC1(C)C(=O)NCc1ccc(OC)cc1 (configuration not stated)	-3.2	0.1	-2.8	-33.7
Cc1nc(-c2ccc(NC(=O)N3CCN(c4cccc(Cl)c4)CC3)cc2)no1	1.9	-0.3	-0.6	6.7
Cc1ccc(C(C)C(=O)N2CCc3nc4ccccc4c(=O)n3CC2)cc1 (configuration not stated)	10.2	14.0	30.1*	27.5
CCOc1ccc(-n2c(SCC(=O)Nc3ccc(C)cc3)nnc2-c2c[nH]c3ccccc23)cc1	17.9	63.3*	56.0*	97.5*
Cc1cnc(C(=O)N2CCCC(C)(c3ncc(Cc4ccccc4)o3)C2)cn1 (configuration not stated)	6.1	6.9	4.8	7.9
COc1ccc(/C=N/OCc2nc3c4c(ncn3n2)Oc2c(c(C)nn2-c2ccccc2)C4c2ccco2)cc1 (configuration not stated)	11.2	22.3	41.6*	11.3
CCN1CCSc2ccc(C(=O)Nc3cccc(C(F)(F)F)c3)cc21	9.0	19.7	2.8	23.7
Cc1cccc(O)c1-c1nc2c(-c3nc4c(C(=O)O)cccc4o3)cccc2o1	17.1	46.7*	-7.8	-12.1
O=C(Cn1c(COc2ccccc2)nc2ccccc21)Nc1cc(Cl)ccc1Cl	6.3	9.5	0.1	55.5*
CC(C)N1CCc2c(sc(NC(=O)CSc3ccc(Cl)cc3)c2C(N)=O)C1	24.1	50.0*	18.0	-26.0
CCOC(=O)Cc1cc(=O)n2[nH]c(C)c(-c3ccc(Cl)cc3)c2n1	0.7	-8.0	8.0	-126.0
O=c1c2ccccc2ncn1C1CCN(S(=O)(=O)c2ccccc2F)CC1	-7.5	51.2*	-13.5	3.9
Cc1ccc(C(=O)c2cn(CC(=O)Nc3ccccc3C)c3ccc(C)cc3c2=O)cc1	-25.6	40.3*	-82.6	-4.2
COc1cc(-c2nc(C(N)=O)c3[nH]c(=O)n(-c4ccccc4)c3n2)ccc1O	7.0	26.0	-30.6	23.3
CC(C)CC(NC(=O)c1ccc(Cl)cc1Cl)c1nc2ccccc2[nH]1 (configuration not stated)	3.5	69.1*	-45.0	88.6*
CCOC(=O)c1ccc(NC(=O)C[n+]2cc(-c3ccc(C)cc3)n3c2CCC3)cc1	20.0	-1.5	31.9*	-33.9
CC(C)C1Cc2c(sc3nc(SCC(=O)Nc4cccc5ccccc45)nc(N)c23)CO1 (configuration not stated)	-9.5	51.6*	-44.3	-3.8
O=[N+]([O-])c1ccccc1C(c1c[nH]c2ccccc12)c1c[nH]c2ccccc12	10.4	53.8*	-39.5	81.8*
O=C(COc1ccc(Cl)cc1)NCc1nnc(SCC(=O)Nc2nc3ccccc3s2)o1	15.8	32.8*	-74.5	-21.7
Cc1ccccc1-c1noc(-c2cn(Cc3ccc(NC(=O)Cc4ccccc4)cc3)cn2)n1	37.2*	60.2*	68.8*	37.5*
